Test results published in the supplement of paper PMC12645437, “Orthogonal IMiD-Degron Pairs Induce Selective Protein Degradation in Cells” (ACS Chemical Biology, 2025).
Over roughly 8,300 sequences, “log2 fold change of degron read counts, EGFP-low vs EGFP+ sorted cells (limma voom), compound-induced degradation” has its median near -1.1; the highest 2% begin near 3.2. The full list was thinned out, with the highest values kept by preference.

T1: CRBN, Q96SW2
T1 chain: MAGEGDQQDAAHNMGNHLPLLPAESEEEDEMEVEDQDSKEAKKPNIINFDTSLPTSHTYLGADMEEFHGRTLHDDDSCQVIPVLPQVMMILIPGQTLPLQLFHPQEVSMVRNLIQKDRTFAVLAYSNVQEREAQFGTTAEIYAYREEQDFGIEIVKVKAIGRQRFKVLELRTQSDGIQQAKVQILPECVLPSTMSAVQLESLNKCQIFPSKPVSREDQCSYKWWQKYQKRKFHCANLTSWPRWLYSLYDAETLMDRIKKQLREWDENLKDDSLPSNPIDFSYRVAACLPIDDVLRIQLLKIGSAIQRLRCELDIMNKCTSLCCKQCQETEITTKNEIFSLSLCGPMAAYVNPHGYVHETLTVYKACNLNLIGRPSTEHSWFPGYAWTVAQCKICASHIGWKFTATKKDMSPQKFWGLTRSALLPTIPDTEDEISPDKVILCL

B1: 46F_47F_49P_50I_52G_53R_54M_55F_67L_, Q9UKT9 (peptide)
chain: FFCPICGRMFTQKGNLLRHIKL
B2: 46F_47H_49N_50I_52G_53A_54Q_55F_67L_, Q9UKT9 (peptide)
chain: FHCNICGAQFTQKGNLLRHIKL
B3: 46F_47Y_49E_50I_52G_53R_54C_55F_67L_, Q9UKT9 (peptide)
chain: FYCEICGRCFTQKGNLLRHIKL
B4: 46F_47K_49E_50Q_52G_53A_54V_55F_67L_, Q9UKT9 (peptide)
chain: FKCEQCGAVFTQKGNLLRHIKL
B5: 46F_47K_49N_50Q_52G_53A_54V_55F_67L_, Q9UKT9 (peptide)
chain: FKCNQCGAVFTQKGNLLRHIKL
B6: 46L_47C_49N_50Q_52G_53F_54A_55C_67L_, Q9UKT9 (peptide)
chain: LCCNQCGFACTQKGNLLRHIKL
B7: 46F_47I_49N_50Q_52G_53R_54G_55F_67L_, Q9UKT9 (peptide)
chain: FICNQCGRGFTQKGNLLRHIKL
B8: 46F_47V_49N_50Q_52G_53R_54L_55F_67L_, Q9UKT9 (peptide)
chain: FVCNQCGRLFTQKGNLLRHIKL
B9: 46F_47W_49D_50V_52G_53A_54A_55F_67L_, Q9UKT9 (peptide)
chain: FWCDVCGAAFTQKGNLLRHIKL
B10: 46F_47A_49P_50V_52G_53A_54A_55F_67L_, Q9UKT9 (peptide)
chain: FACPVCGAAFTQKGNLLRHIKL
B11: 46F_47V_49D_50V_52G_53A_54A_55F_67L_, Q9UKT9 (peptide)
chain: FVCDVCGAAFTQKGNLLRHIKL
B12: 46F_47Y_49D_50V_52G_53A_54A_55F_67L_, Q9UKT9 (peptide)
chain: FYCDVCGAAFTQKGNLLRHIKL
B13: 46F_47L_49P_50V_52G_53A_54A_55F_67L_, Q9UKT9 (peptide)
chain: FLCPVCGAAFTQKGNLLRHIKL
B14: 46F_47R_49P_50V_52G_53A_54A_55F_67L_, Q9UKT9 (peptide)
chain: FRCPVCGAAFTQKGNLLRHIKL
B15: 46F_47V_49N_50Q_52G_53A_54R_55F_67L_, Q9UKT9 (peptide)
chain: FVCNQCGARFTQKGNLLRHIKL
B16: 46F_47R_49N_50Q_52G_53H_54E_55F_67L_, Q9UKT9 (peptide)
chain: FRCNQCGHEFTQKGNLLRHIKL
B17: 46F_47D_49P_50I_52G_53H_54I_55F_67L_, Q9UKT9 (peptide)
chain: FDCPICGHIFTQKGNLLRHIKL
B18: 46L_47A_49P_50I_52G_53F_54W_55C_67L_, Q9UKT9 (peptide)
chain: LACPICGFWCTQKGNLLRHIKL
B19: 46F_47I_49E_50Q_52G_53A_54I_55F_67L_, Q9UKT9 (peptide)
chain: FICEQCGAIFTQKGNLLRHIKL
B20: 46F_47M_49E_50I_52G_53R_54L_55F_67L_, Q9UKT9 (peptide)
chain: FMCEICGRLFTQKGNLLRHIKL
B21: 46F_47N_49P_50I_52G_53H_54C_55F_67L_, Q9UKT9 (peptide)
chain: FNCPICGHCFTQKGNLLRHIKL
B22: 46F_47N_49D_50I_52G_53A_54W_55F_67L_, Q9UKT9 (peptide)
chain: FNCDICGAWFTQKGNLLRHIKL
B23: 46F_47K_49P_50V_52G_53A_54S_55F_67L_, Q9UKT9 (peptide)
chain: FKCPVCGASFTQKGNLLRHIKL
B24: 46F_47F_49P_50V_52G_53A_54S_55F_67L_, Q9UKT9 (peptide)
chain: FFCPVCGASFTQKGNLLRHIKL
B25: 46F_47S_49P_50V_52G_53A_54S_55F_67L_, Q9UKT9 (peptide)
chain: FSCPVCGASFTQKGNLLRHIKL
B26: 46F_47A_49P_50V_52G_53A_54S_55F_67L_, Q9UKT9 (peptide)
chain: FACPVCGASFTQKGNLLRHIKL
B27: 46F_47G_49P_50V_52G_53A_54S_55F_67L_, Q9UKT9 (peptide)
chain: FGCPVCGASFTQKGNLLRHIKL
B28: 46F_47T_49P_50V_52G_53A_54S_55F_67L_, Q9UKT9 (peptide)
chain: FTCPVCGASFTQKGNLLRHIKL
B29: 46F_47M_49P_50V_52G_53A_54S_55F_67L_, Q9UKT9 (peptide)
chain: FMCPVCGASFTQKGNLLRHIKL
B30: 46F_47E_49P_50V_52G_53A_54S_55F_67L_, Q9UKT9 (peptide)
chain: FECPVCGASFTQKGNLLRHIKL
B31: 46F_47V_49P_50V_52G_53A_54S_55F_67L_, Q9UKT9 (peptide)
chain: FVCPVCGASFTQKGNLLRHIKL
B32: 46F_47Q_49P_50V_52G_53A_54S_55F_67L_, Q9UKT9 (peptide)
chain: FQCPVCGASFTQKGNLLRHIKL
B33: 46F_47D_49P_50V_52G_53A_54S_55F_67L_, Q9UKT9 (peptide)
chain: FDCPVCGASFTQKGNLLRHIKL
B34: 46F_47N_49P_50V_52G_53A_54S_55F_67L_, Q9UKT9 (peptide)
chain: FNCPVCGASFTQKGNLLRHIKL

Target: T1, CRBN, Q96SW2
Assay: log2 fold change of degron read counts, EGFP-low vs EGFP+ sorted cells (limma voom), compound-induced degradation; higher = more compound-induced degradation of the degron-EGFP fusion; degrons are variants of IKZF1/3 zinc finger 2; compound dose not given here
Details: Jurkat, 18 h
Method: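 Pooled library of 8380 IKZF3 ZF2 degron mutants (positions 146-167 varied within the IKZF3 130-189 degron; only the varied core is printed, flanks not printed) fused to EGFP with IRES-mCherry, lentivirally expressed in Jurkat cells. mCherry+ cells were treated with one IMiD compound for 18 h (dose not stated) and FACS-sorted into EGFP-low and EGFP+ populations. Degron sequences were counted by NGS, and log2FC (EGFP-low vs EGFP+) was estimated by limma voom over 3 biological replicates.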

[1] = compound: compound 19 (5-tert-butyl-thalidomide)
[2] = compound: compound 22 (5-morpholino-thalidomide)
[3] = compound: compound 33 (diphenyl IMiD analogue)
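Also: pooled lentiviral library of zinc finger degron-EGFP fusions in mCherry-positive Jurkat cells, FACS-sorted after compound exposure, with degron abundance counted by next-generation sequencing.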

Sequence	log2 fold change of degron read counts [1]	log2 fold change of degron read counts [2]	log2 fold change of degron read counts [3]	log2 fold change of degron read counts (compound: thalidomide)
B1	0.209	-0.113	0.441	-0.935
B2	0.655	1.29	1.05	-0.181
B3	0.939	0.533	1.13	-0.963
B4	-3.73	-2.96	-3.73	-3.19
B5	-2.58	-2.71	-3.07	-2.52
B6	-1.66	-2.13	-1.86	-1.41
B7	-3.02	-3.8	-3.62	-2.96
B8	-1.99	-2.78	-1.99	-1.68
B9	2.61	3.37	1.17	-0.68
B10	3.6	2.87	1.74	1.56
B11	-0.53	1.92	0.755	1.42
B12	2.59	2.94	1.59	-1.42
B13	0.86	0.132	1.81	1.42
B14	2.21	2.41	2.44	2.31
B15	-2.15	-2.17	-1.37	-0.598
B16	-3.26	-3.83	-3.1	-2.88
B17	-2.28	-2.43	-1.8	-1.37

Sequence	log2 fold change of degron read counts [1]	log2 fold change of degron read counts [2]	log2 fold change of degron read counts [3]	log2 fold change of degron read counts (compound: thalidomide)
B18	2.95	2.34	2.58	2.45
B19	-2.04	-1.4	-0.144	-0.929
B20	-2.26	-3.02	-1.18	-0.917
B21	-2.1	-3.11	-1.84	-2.15
B22	-1.24	-2.06	-2.22	-2.05
B23	1.07	-1.4	-1.51	0.152
B24	3.04	3.18	2.27	1.42
B25	3.33	2.24	2.42	1.71
B26	3.54	2.15	1.39	1.39
B27	3.39	2.36	2.57	1.08
B28	1.45	2.72	2.67	2.79
B29	1.06	2.04	2.75	2.02
B30	1.95	-0.732	2.2	2.9
B31	0.217	2.83	2.01	2.79
B32	2.35	2.72	2.38	3.6
B33	2.73	0.654	1.35	1.92
B34	2.78	1.17	1.06	0.433
